Experimental data taken from PubChem BioAssay AID1159580 (chemical genetic matrix, 2015).
The whole screen tested about 5,500 compounds, of which about 2,000 (36%) were called active. Another 18% or so got no clear call; they are omitted. No stated cut-off is given here; in the data, active means normalized growth mostly below about 0.91 (no sharp cut-off); inconclusive means no clear call, values can overlap the other calls; inactive means mostly above about 0.92. Some of the results follow.

Test: chemical genetic growth profiling, strain panel (AID 1159580);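 further: tested at 20 µM; growth read once vehicle control cultures reached saturation at 30 °C; 1 = growth at the plate median or of vehicle wells; lower values mean less growth of the strain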
Conditions: growth OD

Measured: normalized growth

C=CCc1cc(OC)c2c(c1OC)OCO2
inactive: S. cerevisiae deletion strains, locus YJR075W, strain HOC1, active compounds read low 0.928 | S. cerevisiae deletion strains, locus YKL009W, strain mrt4, active compounds read low 0.953 | S. cerevisiae deletion strains, locus YKL085W, strain MDH1 (second series), active compounds read low 0.939 | S. cerevisiae deletion strains, locus YKL085W, strain MDH1, active compounds read low 0.939 | S. cerevisiae deletion strains, locus YKL160W, strain elf1, active compounds read low 0.915 | S. cerevisiae deletion strains, locus YKL190W, strain CNB1, active compounds read low 0.964 | S. cerevisiae deletion strains, locus YKR001C, strain vps1, active compounds read low 0.953 | S. cerevisiae deletion strains, locus YLL001W, strain dnm1, active compounds read low 0.96 | S. cerevisiae deletion strains, locus YLL041C, strain sdh2, active compounds read low 0.947 | S. cerevisiae deletion strains, locus YLR027C, strain aat2, active compounds read low 0.941 | S. cerevisiae deletion strains, locus YLR039C, strain RIC1, active compounds read low 1.03 | S. cerevisiae deletion strains, locus YLR058C, strain SHM2, active compounds read low 0.976 | S. cerevisiae deletion strains, locus YLR113W, strain HOG1, active compounds read low 0.957 | S. cerevisiae deletion strains, locus YLR221C, strain rsa3, active compounds read low 0.948 | S. cerevisiae deletion strains, locus YLR258W, strain gsy2, active compounds read low 0.941 | S. cerevisiae deletion strains, locus YLR262C, strain YPT6 (second series), active compounds read low 0.903 | S. cerevisiae deletion strains, locus YLR262C, strain YPT6, active compounds read low 1.06 | S. cerevisiae deletion strains, locus YLR268W, strain sec22, active compounds read low 1.01 | S. cerevisiae deletion strains, locus YLR330W, strain CHS5, active compounds read low 0.967 | S. cerevisiae deletion strains, locus YLR342W, strain FKS1 (second series), active compounds read low 0.953 | S. cerevisiae deletion strains, locus YLR342W, strain FKS1, active compounds read low 0.932 | S. cerevisiae deletion strains, locus YLR357W, strain rsc2, active compounds read low 1.07 | S. cerevisiae deletion strains, locus YLR370C, strain arc18, active compounds read low 0.924 | S. cerevisiae deletion strains, locus YLR371W, strain rom2, active compounds read low 0.943 | S. cerevisiae deletion strains, locus YLR384C, strain iki3, active compounds read low 0.935 | S. cerevisiae deletion strains, locus YLR418C, strain cdc73, active compounds read low 0.938 | S. cerevisiae deletion strains, locus YML016C, strain PPZ1, active compounds read low 0.988 | S. cerevisiae deletion strains, locus YML032C, strain rad52, active compounds read low 0.987 | S. cerevisiae deletion strains, locus YML120C, strain ndi1, active compounds read low 0.969 | S. cerevisiae deletion strains, locus YMR058W, strain fet3, active compounds read low 0.951 | S. cerevisiae deletion strains, locus YMR078C, strain ctf18, active compounds read low 0.943 | S. cerevisiae deletion strains, locus YMR125W, strain sto1, active compounds read low 0.896 | S. cerevisiae deletion strains, locus YMR223W, strain ubp8, active compounds read low 0.935 | S. cerevisiae deletion strains, locus YMR231W, strain pep5, active compounds read low 1 | S. cerevisiae deletion strains, locus YMR263W, strain SAP30, active compounds read low 0.94 | S. cerevisiae deletion strains, locus YMR307W, strain GAS1, active compounds read low 0.987 | S. cerevisiae deletion strains, locus YNL067W, strain RPL9B, active compounds read low 0.921 | S. cerevisiae deletion strains, locus YNL128W, strain TEP1, active compounds read low 0.971 | S. cerevisiae deletion strains, locus YNL153C, strain GIM3, active compounds read low 0.97 | S. cerevisiae deletion strains, locus YNL183C, strain NPR1, active compounds read low 0.916 | S. cerevisiae deletion strains, locus YNL209W, strain ssb2, active compounds read low 0.962 | S. cerevisiae deletion strains, locus YNL248C, strain rpa49, active compounds read low 0.969 | S. cerevisiae deletion strains, locus YNL250W, strain rad50, active compounds read low 0.967 | S. cerevisiae deletion strains, locus YNL271C, strain bni1, active compounds read low 0.929 | S. cerevisiae deletion strains, locus YNL298W, strain CLA4, active compounds read low 0.96 | S. cerevisiae deletion strains, locus YNL322C, strain KRE1 (second series), active compounds read low 0.933 | S. cerevisiae deletion strains, locus YNL322C, strain KRE1, active compounds read low 0.961 | S. cerevisiae deletion strains, locus YNR049C, strain mso1, active compounds read low 0.942 | S. cerevisiae deletion strains, locus YNR052C, strain pop2, active compounds read low 0.984 | S. cerevisiae deletion strains, locus YOL006C, strain TOP1, active compounds read low 0.589 | S. cerevisiae deletion strains, locus YOL012C, strain htz1 1.06 | S. cerevisiae deletion strains, locus YOL147C, strain pex11, active compounds read low 0.943 | S. cerevisiae deletion strains, locus YOR001W, strain rrp6, active compounds read low 0.949 | S. cerevisiae deletion strains, locus YOR061W, strain CKA2, active compounds read low 0.981 | S. cerevisiae deletion strains, locus YOR069W, strain VPS5, active compounds read low 0.99 | S. cerevisiae deletion strains, locus YOR070C, strain gyp1, active compounds read low 0.982 | S. cerevisiae deletion strains, locus YOR080W, strain dia2, active compounds read low 0.991 | S. cerevisiae deletion strains, locus YOR083W, strain WHI5, active compounds read low 0.951 | S. cerevisiae deletion strains, locus YOR106W, strain vam3, active compounds read low 0.956 | S. cerevisiae deletion strains, locus YOR136W, strain idh2, active compounds read low 0.974 | S. cerevisiae deletion strains, locus YOR144C, strain elg1, active compounds read low 0.952 | S. cerevisiae deletion strains, locus YOR231W, strain MKK1, active compounds read low 0.999 | S. cerevisiae deletion strains, locus YOR265W, strain rbl2, active compounds read low 0.967 | S. cerevisiae deletion strains, locus YOR270C, strain vph1, active compounds read low 0.841 | S. cerevisiae deletion strains, locus YOR290C, strain snf2, active compounds read low 0.926 | S. cerevisiae deletion strains, locus YOR316C, strain cot1, active compounds read low 0.929 | S. cerevisiae deletion strains, locus YPL051W, strain arl3, active compounds read low 0.998 | S. cerevisiae deletion strains, locus YPL055C, strain LGE1, active compounds read low 0.908 | S. cerevisiae deletion strains, locus YPL078C, strain atp4, active compounds read low 0.906 | S. cerevisiae deletion strains, locus YPL106C, strain sse1, active compounds read low 0.987 | S. cerevisiae deletion strains, locus YPL241C, strain CIN2, active compounds read low 0.967 | S. cerevisiae deletion strains, locus YPL256C, strain CLN2, active compounds read low 0.977 | S. cerevisiae deletion strains, locus YPR141C, strain kar3, active compounds read low 0.94 | S. cerevisiae deletion strains, locus YPR163C, strain tif3, active compounds read low 0.968 | S. cerevisiae deletion strains, locus YPR167C, strain met16, active compounds read low 0.939 | S. cerevisiae deletion strains, strain wtn01, active compounds read low 0.933 | S. cerevisiae strains, strain wild type, active compounds read low 0.999
active: S. cerevisiae deletion strains, locus YKL068W, active compounds read low 0.94 | S. cerevisiae deletion strains, locus YKR026C, strain gcn3, active compounds read low 0.909 | S. cerevisiae deletion strains, locus YKR091W, strain srl3, active compounds read low 0.922 | S. cerevisiae deletion strains, locus YLL026W, active compounds read low 0.923 | S. cerevisiae deletion strains, locus YLR102C, strain apc9, active compounds read low 0.923 | S. cerevisiae deletion strains, locus YLR320W, strain mms22, active compounds read low 0.666 | S. cerevisiae deletion strains, locus YML124C, strain tub3, active compounds read low 0.931 | S. cerevisiae deletion strains, locus YMR129W, active compounds read low 0.921 | S. cerevisiae deletion strains, locus YMR205C, strain PFK2, active compounds read low 0.83 | S. cerevisiae deletion strains, locus YNL071W, strain lat1, active compounds read low 0.737 | S. cerevisiae deletion strains, locus YNL233W, strain BNI4, active compounds read low 0.835 | S. cerevisiae deletion strains, locus YNL307C, strain MCK1, active compounds read low 0.862 | S. cerevisiae deletion strains, locus YOR184W, strain ser1, active compounds read low 0.872 | S. cerevisiae deletion strains, locus YPL240C, strain hsp82, active compounds read low 0.927 | S. cerevisiae deletion strains, locus YPR119W, strain clb2, active compounds read low 0.926
